20 compounds from PubChem BioAssay can be followed below.

A number with no mark means an inactive call. For some of these results: Measured potencies and affinities stand elsewhere. Calls of active or inactive are those of the source. Unless noted, the rule behind the calls is not given here.

Assay [1] can be described thus: antimalarial activity against Dd2 strain (AID 2302;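 active = growth inhibition above 50% at the single 2 µM test dose, taken to imply half-maximal potency below 2 µM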;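 note: 0% = DMSO untreated growth and 100% = chloroquine plus artemisinin killed control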). The note with it: P. falciparum Dd2 in RBCs, LDH growth readout, 72 h; at 2 µM; active compounds read high.
A short description of assay [2]: HepG2 cytotoxicity, primary screen, cytotoxicity control for P. falciparum antimalarial project, cell-based, ATP luminescence (AID 2303;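 active = inhibition above 50%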;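 note: 0% = DMSO wells and 100% = digitonin-killed cells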). The conditions noted are these: HepG2 viability, 24-48 h, at 10 µM, active compounds read high.
In assay [3] the target is L-lactate dehydrogenase (Plasmodium falciparum (isolate CDC / Honduras)) (UniProt Q27743). Kind of assay: PfLDH activity inhibition – cell lysate, 3D7 strain, counter-screen for P. falciparum growth inhibition project (AID 2304).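 Note: 0% = vehicle and 100% = reference inhibitor.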 The note with it: P. falciparum 3D7 crude extract, LDH APAD/NBT absorbance; at 2 µM; active compounds read high.
Chain of L-lactate dehydrogenase (Plasmodium falciparum (isolate CDC / Honduras)) (Q27743 whole entry, looked up): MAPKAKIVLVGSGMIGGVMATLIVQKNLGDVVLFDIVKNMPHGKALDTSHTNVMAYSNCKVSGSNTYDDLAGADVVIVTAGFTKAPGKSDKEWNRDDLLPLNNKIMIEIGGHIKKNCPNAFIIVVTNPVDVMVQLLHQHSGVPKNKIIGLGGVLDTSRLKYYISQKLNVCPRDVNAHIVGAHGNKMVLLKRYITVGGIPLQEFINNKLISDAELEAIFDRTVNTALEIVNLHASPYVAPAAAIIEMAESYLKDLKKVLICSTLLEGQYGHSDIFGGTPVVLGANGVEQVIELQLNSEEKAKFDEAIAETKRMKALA
The nature of assay [4]: inhibition of 3D7 malaria parasite growth – strain 3D7 (AID 2306).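 Note: 0% = DMSO wells and 100% = chloroquine plus artemisinin control wells.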 The note with it: P. falciparum 3D7 erythrocytic growth, LDH absorbance, 72 h; at 2 µM; active compounds read high.
The target of assay [5] is Calcium-dependent protein kinase 1 (Plasmodium falciparum (isolate 3D7)) (UniProt P62344). Kind of assay: PfCDPK1 kinase inhibitors, biochemical, TCAMS library (AID 1159585; cut-off not given, nearly all actives have IC50 up to about 0.98 µM;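 note: inhibitors leave more ATP so luminescence rises with inhibition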). The note with it: recombinant PfCDPK1, Kinase-Glo ATP depletion luminescence.
Chain of Calcium-dependent protein kinase 1 (Plasmodium falciparum (isolate 3D7)) (P62344 whole entry, looked up): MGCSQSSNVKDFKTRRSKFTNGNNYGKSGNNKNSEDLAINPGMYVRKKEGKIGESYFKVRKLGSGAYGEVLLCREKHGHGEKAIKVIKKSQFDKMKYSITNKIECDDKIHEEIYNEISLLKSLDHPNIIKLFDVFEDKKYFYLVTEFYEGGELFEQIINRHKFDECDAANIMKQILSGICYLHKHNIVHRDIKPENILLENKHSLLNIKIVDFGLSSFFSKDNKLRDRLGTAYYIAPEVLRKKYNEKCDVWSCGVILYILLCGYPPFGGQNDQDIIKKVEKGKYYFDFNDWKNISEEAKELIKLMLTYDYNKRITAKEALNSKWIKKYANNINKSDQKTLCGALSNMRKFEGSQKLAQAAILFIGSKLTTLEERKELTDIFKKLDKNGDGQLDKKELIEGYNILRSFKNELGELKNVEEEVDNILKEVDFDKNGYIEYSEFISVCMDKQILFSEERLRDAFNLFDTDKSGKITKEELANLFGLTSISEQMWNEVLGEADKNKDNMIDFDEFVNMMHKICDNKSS
Assay [6] addresses Plasmodium falciparum protein kinase 6 (PK6, PF3D7_1337100) (UniProt Q8IDW1). Kind of assay: PfPK6 kinase inhibitors, biochemical, TCAMS library (AID 1159586). The note with it: recombinant PfPK6, Kinase-Glo ATP depletion luminescence.
Assay [7] concerns the target Protein kinase 7 (PK7), Plasmodium falciparum 3D7 (PF3D7_0213400) (UniProt Q7YTF7). Kind of assay: inhibition of Plasmodium PK7 catalytic activity – biochemical, TCAMS antimalarial set, Kinase-Glo luminescence (AID 1159587). The conditions noted are these: recombinant PfPK7, Kinase-Glo ATP depletion luminescence.
For assay [8], the target named is Calcium-dependent protein kinase 4 (Plasmodium falciparum (isolate 3D7)) (UniProt Q8IBS5). Kind of assay: PfCDPK4 kinase inhibitors, biochemical, TCAMS library (AID 1159588; cut-off not given, nearly all actives have IC50 up to about 0.91 µM). The conditions noted are these: recombinant PfCDPK4, Kinase-Glo ATP depletion luminescence.
Chain of Calcium-dependent protein kinase 4 (Plasmodium falciparum (isolate 3D7)) (Q8IBS5 whole entry, looked up): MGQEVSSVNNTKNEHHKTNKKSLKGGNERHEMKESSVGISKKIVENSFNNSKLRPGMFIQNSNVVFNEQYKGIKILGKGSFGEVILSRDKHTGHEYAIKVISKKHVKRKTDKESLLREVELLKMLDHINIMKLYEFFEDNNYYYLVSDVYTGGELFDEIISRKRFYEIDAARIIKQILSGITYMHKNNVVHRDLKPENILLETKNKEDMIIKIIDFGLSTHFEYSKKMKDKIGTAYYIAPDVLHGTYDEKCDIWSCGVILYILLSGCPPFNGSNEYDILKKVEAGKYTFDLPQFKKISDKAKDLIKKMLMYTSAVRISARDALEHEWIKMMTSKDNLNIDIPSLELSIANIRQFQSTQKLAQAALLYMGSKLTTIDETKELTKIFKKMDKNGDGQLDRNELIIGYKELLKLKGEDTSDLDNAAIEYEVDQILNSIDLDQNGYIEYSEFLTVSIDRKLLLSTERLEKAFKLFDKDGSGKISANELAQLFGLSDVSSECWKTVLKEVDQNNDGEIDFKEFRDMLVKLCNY

Chain of Plasmodium falciparum protein kinase 6 (PK6, PF3D7_1337100) (Q8IDW1 1-305): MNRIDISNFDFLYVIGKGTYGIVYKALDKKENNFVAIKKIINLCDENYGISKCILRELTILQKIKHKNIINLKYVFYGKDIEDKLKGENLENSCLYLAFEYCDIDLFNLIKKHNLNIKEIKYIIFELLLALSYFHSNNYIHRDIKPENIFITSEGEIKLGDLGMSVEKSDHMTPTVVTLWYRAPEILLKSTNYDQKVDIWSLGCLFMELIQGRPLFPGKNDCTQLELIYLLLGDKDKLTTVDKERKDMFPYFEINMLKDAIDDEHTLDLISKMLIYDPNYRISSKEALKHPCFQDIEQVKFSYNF
Chain of Protein kinase 7 (PK7), Plasmodium falciparum 3D7 (PF3D7_0213400) (Q7YTF7 1-343): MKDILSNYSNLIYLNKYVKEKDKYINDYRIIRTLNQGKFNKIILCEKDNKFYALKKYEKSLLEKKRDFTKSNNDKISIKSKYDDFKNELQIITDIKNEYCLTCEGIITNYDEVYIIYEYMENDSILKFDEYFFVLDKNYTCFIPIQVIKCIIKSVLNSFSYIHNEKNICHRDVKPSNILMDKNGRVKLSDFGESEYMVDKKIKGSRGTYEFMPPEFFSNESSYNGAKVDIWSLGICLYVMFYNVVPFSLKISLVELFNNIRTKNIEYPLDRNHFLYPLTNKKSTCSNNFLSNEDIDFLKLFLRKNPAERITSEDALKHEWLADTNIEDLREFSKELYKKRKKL

In the case of `CC(C)CCn1c(Sc2ccc(C#N)c([N+](=O)[O-])c2)nnc1-c1ccccc1Cl`, the growth inhibition in assay [1] was 38%; in assay [4] it was 93% (active). Besides, the inhibition in assay [2] was 20%; in assay [3] it was 3%. Also, the result in assay [5], in assay [6], in assay [7] and in assay [8] was inactive.
With `Cc1c(F)cc(C(=O)NC2CC2)cc1-c1ccc2c(c1)c(C)nn2S(=O)(=O)c1cccs1`, the growth inhibition is 92% (active) in assay [1] and 91% (active) in assay [4]. For the same compound, the results for the inhibition in assay [2] and in assay [3] were 34% and -3%, respectively. Further, the outcome in assay [5], in assay [6], in assay [7] and in assay [8] was inactive.
For the compound `CC(C)(C)OC(=O)Cn1cnc2cc(NC(=O)c3cc([N+](=O)[O-])cc([N+](=O)[O-])c3)ccc21`, the growth inhibition is 97% (active) in assay [1] and 100% (active) in assay [4]. Besides, the inhibition is 11% in assay [2] and 5% in assay [3]. Also, the result in assay [5], in assay [6], in assay [7] and in assay [8] was inactive.
On to `Cc1ccc(NC(=O)c2ccc(NCCCN3CC(C)CC(C)C3)c([N+](=O)[O-])c2)cc1F` (stereo not given), for which the growth inhibition in assay [1] was 85% (active); in assay [4], 101% (active). The results for the inhibition in assay [2] and in assay [3] were 18% and -8%, respectively. The outcome in assay [5], in assay [6], in assay [7] and in assay [8] was inactive.
Consider `O=C(NC1CCN(Cc2ccccc2)CC1)c1ccc(-c2nc3cc(Cl)c(F)cc3[nH]2)s1`, for which the growth inhibition in assay [1] was 99% (active); in assay [4], 101% (active). For the same compound, the inhibition is 28% in assay [2] and 3% in assay [3]. Moreover, the result in assay [5], in assay [6], in assay [7] and in assay [8] was inactive.
For `COCCNC(=O)C(CNC(=O)c1ccc2c(c1)OCO2)NC(=O)c1ccc(-c2ccccc2)cc1` (stereo not given), the growth inhibition was 3% in assay [1] and 90% (active) in assay [4]. Moreover, the inhibition in assay [2] was 14%; in assay [3] it was 1%. The outcome in assay [5], in assay [6], in assay [7] and in assay [8] was inactive.
With `O=C(Nc1ccccc1)Nc1cccc(-c2cccc(-c3nc4ccc(F)cc4[nH]3)c2)c1`, the growth inhibition in assay [1] was 41%; in assay [4], 99% (active). Besides, the inhibition in assay [2] is 38%; in assay [3] it was 4%. The outcome in assay [5], in assay [6], in assay [7] and in assay [8] was inactive.
`Cc1ccc(N/C(N)=N/c2ncccc2OCc2c(F)cccc2Cl)cc1`: the growth inhibition in assay [1] is 54% (active); in assay [4], 86% (active). The results for the inhibition in assay [2] and in assay [3] were 78% (active) and -2%, respectively. The result in assay [5], in assay [6], in assay [7] and in assay [8] was inactive.
As for `CCc1c(CCNCCCCCNCCc2ccc(OC)c(OC)c2CC)ccc(OC)c1OC`, the results for the growth inhibition in assay [1] and in assay [4] were 1% and 101% (active), respectively. Also, the inhibition in assay [2] is 59% (active); in assay [3], -1%. In addition, the outcome in assay [5], in assay [6], in assay [7] and in assay [8] was inactive.
As for `Cc1cc(N[C@@H](Cc2ccccc2)C(=O)NCc2cccc(F)c2)nc(Nc2ccccc2)n1`, the growth inhibition in assay [1] was 92% (active); in assay [4], 100% (active). Further, the inhibition was 20% in assay [2] and 5% in assay [3]. Besides, the result in assay [5], in assay [6], in assay [7] and in assay [8] was inactive.
Turning to `CCN1CCCC(Nc2ccnc3cc4ccccc4cc23)C1` (stereo not given), the results for the growth inhibition in assay [1] and in assay [4] were 100% (active) and 101% (active), respectively. Moreover, the results for the inhibition in assay [2] and in assay [3] were 38% and 2%, respectively. Further, the result in assay [5], in assay [6], in assay [7] and in assay [8] was inactive.
As for `O=C(CN1CCCC1)Nc1cccc(C(=O)Nc2cccc(C(F)(F)F)c2)c1`, the growth inhibition in assay [1] was 83% (active); in assay [4], 95% (active). Moreover, the figures for the inhibition in assay [2] and in assay [3] were 9% and 1%, respectively. Besides, the result in assay [5], in assay [6], in assay [7] and in assay [8] was inactive.
For the compound `Cc1c(Cl)cccc1NC(=S)NN=Cc1ccccn1`, the growth inhibition was 85% (active) in assay [1] and 99% (active) in assay [4]. Also, the inhibition was 58% (active) in assay [2] and 5% in assay [3]. Also, the outcome in assay [5], in assay [6], in assay [7] and in assay [8] was inactive.
Turning to `COc1ccc2ncc(F)c(CCN3CCC(CNCc4cccc5c4OCO5)CC3)c2n1`, the growth inhibition is 37% in assay [1] and 93% (active) in assay [4]. Also, the results for the inhibition in assay [2] and in assay [3] were 39% and -2%, respectively. Besides, the result in assay [5], in assay [6], in assay [7] and in assay [8] was inactive.
Turning to `O=C(NC1CCCCC1)N(CCCn1ccnc1)Cc1csc(-c2ccc(CNCc3ccccc3)cc2)n1`, the growth inhibition is 48% in assay [1] and 97% (active) in assay [4]. Besides, the results for the inhibition in assay [2] and in assay [3] were 5% and 0%, respectively. Moreover, the result in assay [5], in assay [6], in assay [7] and in assay [8] was inactive.
Regarding `Cc1cccn2c(=O)c3cc(C(=O)NC(C)c4ccccc4)c(=N)n(CCN4CCOCC4)c3nc12` (stereo not given), the growth inhibition is 5% in assay [1] and 101% (active) in assay [4]. Moreover, the inhibition was 6% in assay [2] and 4% in assay [3]. The outcome in assay [5], in assay [6], in assay [7] and in assay [8] was inactive.
With `COc1ccc(CNc2nc(NCc3ccc(C(F)(F)F)cc3)c3cc(OC)c(OC)cc3n2)cc1OC`, the growth inhibition was 100% (active) in assay [1] and 103% (active) in assay [4]. Also, the values for the inhibition in assay [2] and in assay [3] were 80% (active) and -3%, respectively. In addition, the result in assay [5], in assay [6], in assay [7] and in assay [8] was inactive.
Consider `CCc1ccc(C2CCN(CCCCNC(=O)c3ccc(-c4ccc(Cl)cc4)cc3)CC2)c(O)c1`, for which the growth inhibition was 99% (active) in assay [1] and 101% (active) in assay [4]. The results for the inhibition in assay [2] and in assay [3] were 48% and 2%, respectively. Further, the result in assay [5], in assay [6], in assay [7] and in assay [8] was inactive.
As to `CN1CCCN(Cc2cccc(-c3cccc(NC(=O)c4ccc(Cl)cc4)c3)c2)CC1`, the growth inhibition in assay [1] was 44%; in assay [4], 100% (active). In addition, the figures for the inhibition in assay [2] and in assay [3] were 35% and 2%, respectively. For the same compound, the outcome in assay [5], in assay [6], in assay [7] and in assay [8] was inactive.
On to `Cc1cc(NCCc2ccc(O)cc2)nc(NCC(c2ccccc2)c2ccccc2)n1`, for which the growth inhibition in assay [1] was 77% (active); in assay [4], 102% (active). In addition, the inhibition in assay [2] was 22%; in assay [3], 1%. Moreover, the outcome in assay [5], in assay [6], in assay [7] and in assay [8] was inactive.
